# Screening data deposited in PubChem by National Center for Advancing Translational Sciences (NCATS).
# DT40 TDP1 no CPT = qHTS for Inhibitors of human tyrosyl-DNA phosphodiesterase 1 (TDP1): qHTS in cells in absence of CPT; DT40 Tdp1-/- hTDP1 cells, no CPT, ATP luminescence, 48 h; Potency, µM (doses to about 46.2 µM), for the others: top-dose activity change, negative = growth inhibition, most hits filed as inhibitors; hit rate 15% among 420,000; AID 686978, 2013; also: % is scaled to controls: 0 for no effect and ±100 for the full control effect; nearly all actives have a fitted effect of over 55% in size
#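 Camptothecin absent (DMSO only). Human TDP1-complemented DT40 knockout cells, 400 cells/well, 37 °C for minimum 48 hr; ATP measured via CellTiter-Glo, 30 min dark incubation, luminescence.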
# ATXN2 expr inh = Primary qHTS for Inhibitors of ATXN expression. Potency, µM (highest dose often 57 µM), for inactives: at the top dose activity change, negative = inhibition, hits mostly inhibitors. AID 1745845, 2022. HEK-293 ATXN2-luciferase reporter, luminescence, 24 h. hit rate 0.72% among 360,000; also: % is scaled to controls: 0 for no effect and ±100 for the full control effect; nearly all actives have a fitted effect of over 55% in size
#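 ATXN2-luciferase reporter cells (luciferase flanked by upstream and downstream ATXN2 gene portions) were treated 24 h at 37 °C with compounds at up to 57 uM. SteadyGlo luminescence gave expression; GF-AFC fluorescence gave viability.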
# HepG2 viability = qHTS for Inhibitors of TGF-b: Cytotox Counterscreen | HepG2 CAGA-GFP viability, ATP luminescence, 18 h | Potency, µM (doses to about 46.1 µM), for the others: at the highest dose activity change, negative = cytotoxicity, most hits filed as cytotoxic | hit rate 0.76% among 410,000
#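 HepG2 CAGA-GFP cells (1000/well, DMEM with 1% FBS) received compound, then TGF-beta at 500 pg/mL final, and were incubated 18 hours at 37 degrees C. Viability was read by CellTiter-Glo luminescence. Media-only wells were set as complete cell-killing and DMSO as no toxicity.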
# TDP1 cell CPT = qHTS for Inhibitors of human tyrosyl-DNA phosphodiesterase 1 (TDP1): qHTS in cells in presence of CPT; chicken DT40 Tdp1-/-;hTDP1 cells + 20 nM CPT, ATP luminescence, 48 h; Potency, µM (doses to about 46.2 µM), without a hit: top-dose activity change, negative = growth inhibition, usual class: inhibitors; hit rate 12% among 420,000; also: % is scaled to controls: 0 for no effect and ±100 for the full control effect; nearly all actives have a fitted effect of over 55% in size
#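 Chicken DT40 Tdp1-/- cells complemented with human TDP1, 400 cells/well, exposed to compounds plus 20 nM camptothecin for at least 48 h at 37 C; viability read as ATP content by CellTiter-Glo luminescence.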
# ATXN viability = Viability Counterscreen for Primary qHTS for Inhibitors of ATXN expression; S2 cells (HEK-293 line with an ATXN2-luciferase reporter) viability, CellTiter-Fluor protease fluorescence, 24 h; hit rate 0.49% among 400,000; AID 651635, 2014; Potency, µM (titrated, usually from 56.7 µM), hits mostly cytotoxic; also: nearly all actives have a fitted effect of over 40% in size
# TGFb SMAD3 inh = qHTS for Inhibitors of TGF-b; HepG2 CAGA-GFP TGF-b/SMAD3 reporter, GFP fluorescence, 18 h; TGF-beta stimulated, 500 pg/mL final; Potency, µM (doses to about 46.1 µM), for the others: at the top dose activity, negative = inhibition, actives largely listed as inhibitors; hit rate 1.2% among 410,000; also: % is scaled to controls: 0 for no effect and ±100 for the full control effect; nearly all actives have a fitted effect of over 65% in size
#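 Inhibition of TGF-beta-driven CAGA-GFP reporter expression in HEPG2 cells is measured by cellular GFP fluorescence after 18 h stimulation with 500 pg/mL recombinant TGF-beta in 1% FBS medium at 37 degrees C.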
# * marks the source's active call; other numbers are inactive results; i = inactive; ? = inconclusive; nt = no result given; [ ] = another dose, or the depositor's remark. A selection: hits, their analogues and other compounds. The true share with any hit is near 17%. Calls follow the shape of the dose curve; as a rule, active = well fitted curve in the direction sought with a large enough effect; inconclusive = small, poorly fitted or top-dose-only effect, or another doubt; inactive = no such curve, though single readings can be large; an effect the other way counts as inactive or inconclusive. Potency is read from the fitted curve at half-maximal effect.
SMILES,DT40 TDP1 no CPT,ATXN2 expr inh,HepG2 viability,TDP1 cell CPT,ATXN viability,TGFb SMAD3 inh
COc1nnc(-c2ccc(C)c(S(=O)(=O)NC(C)C)c2)c2ccccc12,?,-16.9%,-25.7%,-16.0%,i,-8.7%
COc1ccc(/C=N/NC(=O)c2cccc([N+](=O)[O-])c2)cc1O,?,19.4%,-1.7%,-29.2%,i,-26.5%
COc1ccc(OC)c(-n2c(-c3ccc(S(C)(=O)=O)cc3)cc(C=O)c2C)c1,-6.4%,1.7%,-32.8%,-27.0%,i,-0.2%
C=CCn1c(=O)c2c3c(sc2n2c(Nc4ccc(OC)cc4)nnc12)CCCC3,8.2µM*,-1.2%,4.3%,9.2µM*,i,?
O=C(O)c1ccn2c(C(=O)c3ccc(Cl)cc3)c(-c3ccccc3)cc2c1,-25.8%,-13.8%,-23.5%,-6.9%,nt,-9.2%
COc1ccc(Cl)cc1NC(=O)c1cc(-c2ccc3c(c2)OCO3)on1,-5.6%,6.4%,-17.9%,-4.2%,i,1.6%
N#C/C(=C\c1ccc(Cl)cc1)c1nc(-c2cc3ccccc3oc2=O)cs1,-2.6%,nt,-4.0%,8.1%,nt,-3.2%
O=S(=O)(c1cccc(-c2nc3n(n2)Cc2ccccc2-3)c1)N1CCCCC1,?,0.5%,-17.8%,?,i,-13.6%
Cc1cc(NS(=O)(=O)c2ccc(NC(=O)COc3ccc(Br)cc3)cc2)nc(C)n1,?,-13.3%,-31.0%,14.6µM*,i,-29.3%
COc1ccc([N+](=O)[O-])cc1NS(=O)(=O)c1ccc(C)cc1,?,nt,-1.3%,-16.9%,?,-13.2%
C=C(c1ccc2ccccc2n1)c1cccs1,14.1µM*,nt,-1.8%,11.2µM*,nt,-2.2%
O=c1c2ccccc2oc2cc(O)c(C3COCC(CO)C(O)C(O)C3O)c(O)c12 (stereo not given),0.0%,nt,nt,10.2%,nt,nt
CCOC(=O)C(CC)(CC)C(=O)/C=C/c1ccc(OC)cc1,18.4µM*,?,2.2%,?,i,-24.6%
C/C(=N\NC(N)=S)c1cc(-c2ccccc2)c(-c2ccccc2)s1,?,?,-41.0%,?,?,12.6µM*
CCC(C)(C)C1CCc2[nH]nc(C(=O)NCCCNC(=O)OC(C)(C)C)c2C1 (stereo not given),18.4µM*,-23.2%,30.1%,?,i,-6.6%
CCOC(=O)[C@@H]1CCN(Cc2ccccc2)C[C@H]1c1ccccc1,23.1µM*,-35.4%,0.3%,?,i,-4.0%
CCOc1cc(CNc2ccc3c(c2)CCC3)ccc1O,23.1µM*,4.1%,-22.3%,?,i,5.9%
CC(=O)c1cccc(NC(=O)CCS(=O)(=O)c2ccc3c(c2)n(C)c(=O)c(=O)n3C)c1,0.7%,nt,5.7%,-4.0%,nt,nt
Brc1ccc(COn2ccnc2)cc1,-0.4%,nt,-30.4%,-8.3%,i,3.5%
COc1cc(NC(=O)Cn2c(-c3ccccc3)cc(C(C)=O)c2C)cc(OC)c1,16.4µM*,nt,6.1%,20.6µM*,nt,0.0%
Cn1c(=O)c2c(nc(NCCc3ccccc3)n2Cc2ccc(Cl)cc2)n(C)c1=O,10.3µM*,-32.3%,-39.7%,11.6µM*,i,?
CCNc1nc(SCC(=O)Nc2ccc(Cl)c(Cl)c2)nc(N2CCOCC2)n1,18.4µM*,-34.8%,7.1%,?,?,3.4%
CCCCC(OC(=O)CN1C(=O)COc2ccccc21)C(=O)NC1CCCCC1 (stereo not given),16.4µM*,-1.4%,-2.8%,-1.2%,i,4.9%
O=C(c1ccc(F)cc1)c1ccc(-c2ccc(F)cc2)nc1,4.1%,27.4%,2.4%,-6.2%,i,4.4%
COc1ccccc1C1CC(=O)NC(C)=C1C(=O)OCC(C)C (stereo not given),13µM*,-21.3%,-1.0%,11.6µM*,i,20.9%
SMILES,DT40 TDP1 no CPT,ATXN2 expr inh,HepG2 viability,TDP1 cell CPT,ATXN viability,TGFb SMAD3 inh
O=[N+]([O-])c1ccc(N/N=C/c2sc(N3CCOCC3)nc2-c2ccccc2)c(S(=O)(=O)Nc2ccccc2Cl)c1,1.84µM*,nt,-28.5%,3.26µM*,?,-15.5%
CCN(CC)c1ccc(/C=N/NC(=O)CCC(=O)NCc2ccccc2)c(O)c1,5.17µM*,3.55µM*,-8.5%,5.17µM*,i,-34.2%
CCn1c(CN2CCOCC2)nc2cc(NC(=O)c3ccc([N+](=O)[O-])cc3)ccc21,-24.0%,-8.0%,-9.3%,-20.6%,i,-20.8%
CC(=O)c1cc(-c2ccccc2)n(CCC(=O)Nc2ccc(C(C)C)cc2)c1C,5.8µM*,nt,-40.8%,8.2µM*,nt,?
COc1ccccc1Cc1c(-c2ccco2)nc2ccc(Br)cn12,20.6µM*,-10.4%,-92.6%,10.3µM*,?,?
CCOc1ccc(CC2NCCc3cc(OCC)c(OCC)cc32)cc1OCC (stereo not given),4.11µM*,nt,-109.5%,3.66µM*,i,?
Cc1c(C(=O)Nc2ccc3c(c2)OCCO3)sc2ncnc(N3CCCCC3C)c12 (stereo not given),14.6µM*,?,9.0%,?,?,?
CN(Cc1cccs1)S(=O)(=O)c1cccs1,-7.9%,0.6%,-20.8%,-22.3%,i,-7.3%
COc1ccc(C(=O)c2c(-c3cccc(C)c3)oc3ccc(N4CCOCC4)cc23)cn1,14.6µM*,102.9%,-15.8%,?,i,-10.1%
O=C(NNC(=O)c1ccc(=O)[nH]c1)c1ccc(NS(=O)(=O)c2cccs2)cc1,13.2%,7.9%,-15.5%,0.6%,i,-5.9%
O=C(COc1ccccc1C(=O)Nc1ccccc1)c1ccc(F)cc1,?,-20.6%,-3.6%,?,i,7.9%
COC(=O)c1ccc(CN(c2ccccn2)S(=O)(=O)c2ccccc2)cc1,?,14.0%,-23.6%,-21.8%,i,-7.0%
O=C(CN1CCCc2ccccc21)N/N=C/c1c(O)ccc2ccccc12,3.66µM*,?,-14.1%,4.11µM*,?,0.0%
CCNc1nc(NCC)nc(N(C#N)CCOc2ccccc2)n1,-5.5%,-10.7%,-1.7%,?,i,4.0%
CCCCOc1ccc(CNC(=O)c2cnc3sc(N4CCCCCC4)nn3c2=O)cc1,-19.6%,nt,-0.4%,-13.3%,nt,-32.4%
OC1C2CCC(C2)C1CN1CCOCC1 (stereo not given),-33.4%,-5.0%,-5.3%,-7.2%,i,-7.0%
